The supplement of paper PMC8387472

Columns and labels:
Settings in all cases: mESC; 2uM; 72 h treatment, harvest day 5
[1] = compound: O=c1cc(N2CCOCC2)oc2c(-c3ccc4c(c3)OCCO4)csc12; assay: fraction of edited reads among all mapped reads; higher = more Cas9 editing
[2] = compound: S=c1[nH]cnc2nc[nH]c12 [Mercaptopurine (6-MP)]; assay: as above
[3] = compound: S=c1nc[nH]c2nc[nH]c12 [6-Mercaptopurine (6-MP) Monohydrate]; assay: as above
[4] = compound: CC(=O)O/N=C1\C(=O)N(Cc2cc(Cl)ccc2Cl)c2ccc(Cl)cc21; assay: fraction of microhomology deletions among edited reads; higher = more MH deletions
[5] = compound: CC(C)(C#N)c1ccc(N2C(=O)OCc3cnc4ccc(-c5cnc6ccccc6c5)cc4c32)cc1; assay: as above
[6] = compound: CCCCOc1c(C(=O)c2c(F)cc(C)cc2F)c[nH]c2nncc1-2; assay: as above
[7] = compound: CCN1CCN(CC(=O)Nc2ccc(-c3cccc4c(=O)cc(N5CCOCC5)oc34)c3sc4ccccc4c23)CC1; assay: as above
[8] = compound: CCc1c2c(nc3ccc(OC(=O)N4CCC(N5CCCCC5)CC4)cc13)-c1cc3c(c(=O)n1C2)COC(=O)[C@]3(O)CC [Irinotecan HCl Trihydrate]; assay: as above
[9] = compound: CCn1c(=O)c(-c2ccc(Cl)cc2Cl)cc2cnc(Nc3ccc(N4CCNCC4)c(F)c3)nc21; assay: as above
[10] = compound: CNc1ccc([N+](=O)[O-])c(Nc2ccc3[nH]ncc3c2)n1; assay: as above
[11] = compound: CO[C@H]1/C=C/O[C@@]2(C)Oc3c(C)c(O)c4c(O)c(c(/C=N/N5CCN(C6CCCC6)CC5)c(O)c4c3C2=O)NC(=O)/C(C)=C\C=C\[C@H](C)[C@H](O)[C@@H](C)[C@@H](O)[C@@H](C)[C@H](OC(C)=O)[C@@H]1C [Rifapentine]; assay: as above
[12] = compound: COc1ccccc1-c1cc(Nc2cccc(CS(N)(=O)=O)c2)ncn1; assay: as above
[13] = compound: C[C@@H]1CN(CC(=O)Nc2ccc3c(c2)Cc2cccc(-c4cc(=O)cc(N5CCOCC5)o4)c2S3)C[C@H](C)O1; assay: as above
[14] = compound: Cc1cc(C)nc(SCC(=O)Nc2ncc(Cc3cccc4ccccc34)s2)n1; assay: as above
[15] = compound: Cc1cccc(CC(=O)N2CCc3c2ccc(-c2cn(C)c4ncnc(N)c24)c3F)n1; assay: as above
[16] = compound: NC(=O)c1ccc2nc(-c3ccc(Oc4ccc(Cl)cc4)cc3)[nH]c2c1 [Chk 2 inhibitor II (BML-277)]; assay: as above
[17] = compound: Nc1cc(F)ccc1NC(=O)c1ccc(CNC(=O)/C=C/c2cccnc2)cc1 [Tucidinostat (Chidamide)]; assay: as above
[18] = compound: Nc1nc2[nH]cc(CCc3ccc(C(=O)N[C@@H](CCC(=O)O)C(=O)O)cc3)c2c(=O)[nH]1 [Pemetrexed]; assay: as above
[19] = compound: Nc1ncnc2c1c(-c1cnc3[nH]ccc3c1)nn2C1CCCC1; assay: as above
[20] = compound: O=C(c1cccc(Cl)c1F)N1CCN(Cc2cccc(Nc3nccs3)n2)CC1; assay: as above

Target | fraction of edited reads among all mapped reads [1] | fraction of edited reads among all mapped reads [2] | fraction of edited reads among all mapped reads [3] | fraction of microhomology deletions among edited reads [4] | fraction of microhomology deletions among edited reads [5] | fraction of microhomology deletions among edited reads [6] | fraction of microhomology deletions among edited reads [7] | fraction of microhomology deletions among edited reads [8] | fraction of microhomology deletions among edited reads [9] | fraction of microhomology deletions among edited reads [10] | fraction of microhomology deletions among edited reads [11] | fraction of microhomology deletions among edited reads [12] | fraction of microhomology deletions among edited reads [13] | fraction of microhomology deletions among edited reads [14] | fraction of microhomology deletions among edited reads [15] | fraction of microhomology deletions among edited reads [16] | fraction of microhomology deletions among edited reads [17] | fraction of microhomology deletions among edited reads [18] | fraction of microhomology deletions among edited reads [19] | fraction of microhomology deletions among edited reads [20]
17.0 (DMSO control at this site: 1-bp insertion 0.112, MH deletion 0.348, edited 0.058) CCATAGCGCGATAAATATGACGGCTCATCCTGTATGACGGCTCATCCTGTATCAACTGTCC | 0.037 | 0.0873 | 0.069 | 0.396 | 0.391 | 0.416 | 0.509 | 0.411 | 0.358 | 0.402 | 0.43 | 0.378 | 0.243 | 0.444 | 0.409 | 0.35 | 0.38 | 0.474 | 0.39 | 0.409
32.0 (DMSO control at this site: 1-bp insertion 0.03, MH deletion 0.85, edited 0.898) AGAAGTCCAGGATCAGGGGGACTGGGGTCGGGAGGGTGGGGCAGGAAGGAAGCCAGAATCA | 0.84 | 0.906 | 0.874 | 0.93 | 0.904 | 0.914 | 0.912 | 0.901 | 0.905 | 0.895 | 0.91 | 0.93 | 0.896 | 0.908 | 0.897 | 0.918 | 0.904 | 0.928 | 0.886 | 0.926
28.0 (DMSO control at this site: 1-bp insertion 0.035, MH deletion 0.77, edited 0.142) TGGTTCTTCCTTTGTAGAGAGTGTTCATCTGGGAATCTGGGACTTGGATGAGACAATCATT | 0.0926 | 0.18 | 0.117 | 0.789 | 0.793 | 0.767 | 0.818 | 0.763 | 0.774 | 0.774 | 0.794 | 0.755 | 0.768 | 0.777 | 0.747 | 0.768 | 0.739 | 0.737 | 0.748 | 0.76
19.0 (DMSO control at this site: 1-bp insertion 0.121, MH deletion 0.101, edited 0.057) TCTGCAGGGGTCGGAACCCGGGGGCTAGGGCTATCCCGGGGGCTAGGGCTATTAGCGAACC | 0.0353 | 0.0901 | 0.0729 | 0.203 | 0.175 | 0.215 | 0.187 | 0.222 | 0.147 | 0.197 | 0.243 | 0.149 | 0.0547 | 0.209 | 0.212 | 0.207 | 0.188 | 0.187 | 0.202 | 0.177
35.0 (DMSO control at this site: 1-bp insertion 0.01, MH deletion 0.72, edited 0.098) CCACTTTTAGAGAGGGTGAAAATCATCAGTTATCATCAGGGCAACAAATTGCTTTCTCCTA | 0.0645 | 0.127 | 0.0862 | 0.754 | 0.761 | 0.781 | 0.788 | 0.732 | 0.729 | 0.732 | 0.776 | 0.724 | 0.562 | 0.732 | 0.695 | 0.722 | 0.687 | 0.794 | 0.699 | 0.679
41.0 (DMSO control at this site: 1-bp insertion 0.022, MH deletion 0.754, edited 0.115) AAAGAGACAGCAGGTATGAATCCATCTTCCTGACCCTTGGGACCAGCCGGGGCAGTGAAGC | 0.0713 | 0.161 | 0.116 | 0.745 | 0.754 | 0.717 | 0.792 | 0.729 | 0.738 | 0.742 | 0.699 | 0.733 | 0.67 | 0.703 | 0.715 | 0.742 | 0.709 | 0.678 | 0.722 | 0.694
26.0 (DMSO control at this site: 1-bp insertion 0.518, MH deletion 0.262, edited 0.026) AGGGCGCGCCCCACGCACTCTGCGGCAAGTCCCTCTGCGGCAAGTCCTCGGCCCGGAAGAC | 0.0106 | 0.04 | 0.0282 | 0.289 | 0.324 | 0.27 | 0.54 | 0.29 | 0.331 | 0.256 | 0.272 | 0.295 | 0.115 | 0.281 | 0.301 | 0.302 | 0.278 | 0.44 | 0.201 | 0.275
4.0 (DMSO control at this site: 1-bp insertion 0.146, MH deletion 0.523, edited 0.125) ACGCCTTAGTGCACGAGTGACGGGATAATGTGGTCTCAGGTAATTGATAGGCTTCCAACTT | 0.0874 | 0.174 | 0.122 | 0.582 | 0.526 | 0.507 | 0.635 | 0.564 | 0.591 | 0.527 | 0.592 | 0.535 | 0.319 | 0.545 | 0.492 | 0.575 | 0.482 | 0.504 | 0.501 | 0.475
39.0 (DMSO control at this site: 1-bp insertion 0.328, MH deletion 0.371, edited 0.204) CTGCACAGTCACTTAGGATAGGAGAAGATGATGTATAGGGTTTAGTGGGAGATGTTGCAAG | 0.121 | 0.243 | 0.167 | 0.412 | 0.405 | 0.358 | 0.539 | 0.384 | 0.367 | 0.332 | 0.414 | 0.303 | 0.105 | 0.361 | 0.372 | 0.372 | 0.287 | 0.407 | 0.286 | 0.32
23.0 AGAACAAAGCGCTCATATAACGATATGGGGGGTTATGGGGGGTTGAATTGCTTCAGCACGA |  |  |  |  |  |  |  |  |  | 0.88 |  |  |  |  |  |  |  |  |  | 0.856
25.0 (DMSO control at this site: 1-bp insertion 0.017, MH deletion 0.774, edited 0.143) GGGCCTGAATGGTGTGGACATCTACTCGCTGGTGAGCTGGTGACTGAAAACATTCAGTGGC | 0.105 | 0.193 | 0.126 | 0.806 | 0.772 | 0.766 | 0.787 | 0.759 | 0.783 | 0.778 | 0.792 | 0.747 | 0.648 | 0.772 | 0.759 | 0.767 | 0.723 | 0.744 | 0.784 | 0.769
5.0 (DMSO control at this site: 1-bp insertion 0.214, MH deletion 0.567, edited 0.105) CGCTGACCCGAGACCTACGCGAACCGAAATCGGCGACCGGTGCGCAAGCAGGGCTGGCGTC | 0.0695 | 0.151 | 0.0997 | 0.593 | 0.605 | 0.588 | 0.705 | 0.563 | 0.617 | 0.552 | 0.578 | 0.519 | 0.353 | 0.571 | 0.568 | 0.58 | 0.526 | 0.565 | 0.512 | 0.537
31.0 (DMSO control at this site: 1-bp insertion 0.315, MH deletion 0.329, edited 0.026) ACCTCCACAGGCTGGGTGGCCCGGAGGCTGGGCGGCCCGGAGGCTGGGCTGGGCGAGTATC | 0.0134 | 0.0491 | 0.0301 | 0.32 | 0.349 | 0.458 | 0.276 | 0.519 | 0.5 | 0.405 | 0.467 | 0.487 |  | 0.512 |  |  | 0.459 | 0.605 | 0.333 | 0.391
38.0 (DMSO control at this site: 1-bp insertion 0.063, MH deletion 0.487, edited 0.17) GGGCTGGGTGCTAAAATGAGGAGCTCCAAGAAGACTGAGGTGAACCTGGAGGCCCCTGAGC | 0.0925 | 0.193 | 0.157 | 0.497 | 0.485 | 0.505 | 0.546 | 0.488 | 0.513 | 0.501 | 0.507 | 0.46 | 0.441 | 0.483 | 0.495 | 0.495 | 0.458 | 0.548 | 0.432 | 0.439
22.0 (DMSO control at this site: 1-bp insertion 0.573, MH deletion 0.229, edited 0.045) CTGATGGTTGAAGGATTTAGCCGGGGTCCTAGACGCCGGGGTCCTAGACGAAAGGGCCACG | 0.0255 | 0.0686 | 0.0558 | 0.159 | 0.162 | 0.122 | 0.296 | 0.125 | 0.168 | 0.117 | 0.142 | 0.163 | 0.0591 | 0.188 | 0.0873 | 0.201 | 0.209 | 0.267 |  | 0.0524
21.0 CGATTGAGAGTCAAACGGGCCAGAAAACTCCGGGAACGGGCCAGAAAACTCCGGGGCATGG | 0.0627 | 0.169 | 0.117 | 0.191 | 0.163 | 0.144 | 0.276 | 0.188 |  | 0.197 | 0.216 | 0.183 | 0.0533 | 0.176 |  | 0.226 | 0.127 | 0.186 | 0.144 | 
16.0 (DMSO control at this site: 1-bp insertion 0.172, MH deletion 0.29, edited 0.05) CGGACTGCACACATGGGTAGGATCGTGCACGCGAGGTAGGATCGTGCACGCGAAGTTATTC | 0.0306 | 0.0811 | 0.0574 | 0.319 | 0.293 | 0.294 | 0.34 | 0.252 | 0.308 | 0.252 | 0.319 | 0.282 | 0.12 | 0.275 | 0.281 | 0.254 | 0.302 | 0.279 | 0.198 | 0.256
7.0 (DMSO control at this site: 1-bp insertion 0.128, MH deletion 0.374, edited 0.098) TACTCAACCGAGACCTACGCGAACCGAAATCGTATGCCGGTGCGCAAGCAGGGCTGGCGTC | 0.067 |  | 0.0891 | 0.489 | 0.456 | 0.404 | 0.477 | 0.484 | 0.417 | 0.442 | 0.414 | 0.393 | 0.324 | 0.45 | 0.441 | 0.38 | 0.427 | 0.536 | 0.425 | 0.394
